Test [1] deals with Transient receptor potential cation channel subfamily V member 1 (Homo sapiens) (UniProt Q8NER1). The experiment in a line: HTS Assay for Compounds that Act as Enhancers of the Vanilloid Receptor 1 (AID 488979). Also: 0% is about no effect. The gist of the method: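 Calcium influx kinetics via Fluo-8 (480/520 nm) in TRPV1-expressing cells, 2000/well cultured overnight at 35.5C. Compound-alone read 3 min (agonist phase), followed by EC20 capsaicin challenge for 2 min (enhancer phase).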

Test [2] has as its target Thyrotropin receptor (Homo sapiens) (UniProt P16473). The experiment in a line: qHTS Assay for Antagonists of the Thyroid Stimulating Hormone Receptor (AID 488980). Also: series mostly up to about 58 µM; 0% is about no effect. The gist of the method:
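TSHR-transfected HEK293 cells (2000/well) in HEPES-buffered HBSS with 70 uM RO 20-1724 were stimulated with 4 nM TSH (EC80, final) in the presence of compound. cAMP was measured by HTRF competition after lysis and 30 min at RT.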
Background: qHTS replaces the single test concentration by a dilution series.

Test [3] has as its target D(1A) dopamine receptor (Homo sapiens) (UniProt P21728). The experiment in a line: HTS Assay for Allosteric Agonists of the Human D1 Dopamine Receptor: Primary Screen for Agonists (AID 488981). Also: 0% is about no effect. The method in brief:
(§1)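 Calcium flux in an inducible, force-coupled HEK293 Trex D1 line (overnight at 30 C): agonist mode is the 180 s kinetic read after compound; potentiator mode is the following 180 s read after dopamine at EC20.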

Test [4] shares this target. The test is described as follows: HTS Assay for Allosteric Agonists of the Human D1 Dopamine Receptor: Primary Screen for Potentiators (AID 488982). Also: 0% is about no effect. The method in brief:
as §1

The target is the same in test [5]. The test is described as follows: HTS Assay for Allosteric Agonists of the Human D1 Dopamine Receptor: Primary Screen for Antagonists (AID 488983).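 Also: calcium flux response to an EC80 dopamine challenge measured with no-wash dye; % is scaled to controls: 0 for no effect and ±100 for the full control effect; nearly all actives have a fitted effect of over 65% in size.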 The method in brief:
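Calcium-flux read-out in inducible HEK293 T-REx cells expressing D1, dye-loaded 30–90 min at room temperature. Kinetic reads: 180 s after compound (agonist phase), then 180 s after an EC80 dopamine challenge.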

In test [6] the target is ATPase family AAA domain-containing protein 5 (Homo sapiens) (UniProt Q96QE3). The experiment in a line: Validation screen for small molecules that inhibit ELG1-dependent DNA repair in human embryonic kidney (HEK293T) cells expressing luciferase-tagged ELG1 (AID 493107).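 Also: series mostly up to about 46 µM; % is scaled to controls: 0 for no effect and ±100 for the full control effect; inhibitors lower the ELG1-luciferase luminescence signal; nearly all actives have a fitted effect of over 70% in size.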 The method in brief:
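Luciferase read-out, ONE-Glo, 30 min at room temperature, follows 16 h co-exposure at 37 C of compound and the DNA-damaging agent 5-fluorouridine. Cells: HEK293T with ELG1-luciferase fusion, 2,000 per well, DMSO as vehicle.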

In test [7] the target is Thyrotropin-releasing hormone receptor (Homo sapiens) (UniProt P34981). The experiment in a line: qHTS for Small Molecule Agonists and Allosteric Enhancers of Human TRH Receptor: Validation Screen for Agonists (AID 493127;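 active = calcium activation more than 3 SD above the typical response in the agonist read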;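 also: intracellular calcium rise by fluo-8 fluorescence before TRH EC20 addition; 0% is about no effect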). The note with it: TRH receptor agonist cell assay; at 2 µM; stronger effect = higher value. The gist of the method: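 Compound-evoked intracellular calcium release in fluo-8-loaded TRHR cells, read kinetically on FDSS (Ex 480/Em 530, 1 s/cycle) after 23 nL pintool transfer. Agonist phase preceded 10 nM TRH EC20 addition.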

A short description of test [8]: Nrf2 qHTS screen for inhibitors: Validation (AID 493153; active = well fitted inhibition curve with a large enough effect in the main read-out, with a control signal flat, not every such curve was filed as active). The note with it: Potency: luciferase luminescence; viability change: measured here: cytotoxicity max response. The gist of the method: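 Concentration-response on A549 ARE_Fluc reporter cells exposed 18-24 h at 37 C, 5% CO2. Cytotoxicity read first by CellTiter-Fluor fluorescence (Ex 405/Em 525), then Nrf2 inhibition by BugLite luminescence after 15 min.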

Test [9] in a line: qHTS for Inhibitors of Cell Surface uPA Generation: Validation Assay (AID 493164).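 Also: RAW 264.7 macrophage cells exposed to compound for 18 h; 0% is about no effect.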 The gist of the method:
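ATP-Lite luminescence read-out: ATP remains high when uPA activity-dependent LF translocation into the cytoplasm is blocked. RAW 264.7 cells, 18 h compound exposure at 37 C; 7-point titration, 2.45 nM to 38.3 uM final.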

Test [10] has as its target Galactokinase (Homo sapiens) (UniProt P51570). The experiment in a line: qHTS Validation Assay for Inhibitors of Human Galactokinase (GALK) (AID 493189). Also: 0% is about no effect. The method in brief: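 GALK (5 nM) with 35 uM ATP and 100 uM galactose in HEPES pH 8.0 with MgCl2, NaCl, DTT and BSA. Reaction ran 1 h at room temperature. Residual ATP read by Kinase-Glo Plus luminescence.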
Test [11] can be described thus: Validation screen for small molecules that induce DNA re-replication in SW480 colon adenocarcinoma cells (AID 504364). Also: 0% is about no effect. The gist of the method: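 Image-based DNA content read-out: Hoechst stain 40 min, total nuclear fluorescence intensity (ex 405 nm, em 500-530 nm) after 48 h compound exposure of 250 SW480 cells/well at 37 C, 5% CO2, versus DMSO vehicle.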
In test [12] the target is Peptidyl-prolyl cis-trans isomerase NIMA-interacting 1 (Homo sapiens) (UniProt Q13526). The experiment in a line: qHTS Validation Assay to Find Inhibitors of Pin1 (AID 504536; active = well fitted inhibition curve with a large enough effect in the polarisation, with a control signal flat, not every such curve was filed as active; the % refers to the polarisation; also: potency is read from the fitted curve at half-maximal effect). The method in brief:
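Fluorescence polarization competition: compounds (titration) displace HiFluor-488-labeled Pin1-1b peptide from Pin1 (0.3 uM final) in pH 7.5 HEPES buffer with DTT, 10 min at room temperature; %Activity normalized to no-enzyme wells, curves fitted.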

Test [13] concerns the target Phosphoglycerate kinase, glycosomal (Trypanosoma brucei brucei) (UniProt P07378). The test is described as follows: qHTS Validation Assay to Find Inhibitors of Phosphoglycerate Kinase (AID 504547).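 Also: control wells lack PGK and mark full inhibition.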 The gist of the method:
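Luminescence end-point (Kinase-Glo Plus, 10 min) after a 60 min room-temperature coupled reaction. GAPDH at 100nM final supplies 1,3-BPG to PGK. Buffer: 100mM TEA pH 7.6, 5mM MgCl2, 0.01% Tween-20. Wells lacking PGK served as controls.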

Test [14] concerns the target phosphoglycerate mutase (Leishmania major) (UniProt Q4Q090). The experiment in a line: qHTS Validation Assay to Find Inhibitors of Phosphoglycerate Mutase (AID 504548). Also: series mostly up to about 58 µM; % is scaled to controls: 0 for no effect and ±100 for the full control effect. The note with it: Potency: inhibition qHTS. The gist of the method: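 Luminescent end-point read-out via Kinase-GloPlus after a 10-minute development. Reaction: 1.25nM Leishmania major PGAM with substrate and compound, 45 minutes at room temperature in TEA buffer (pH 7.6) with MgCl2 and Tween-20.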

Test [15] has as its target Ubiquitin carboxyl-terminal hydrolase 1 (Homo sapiens) (UniProt O94782). The experiment in a line: Inhibitors of USP1/UAF1: Pilot qHTS (AID 504865). Also: nearly all actives have a fitted effect of over 35% in size. Also: potency is read from the fitted curve at half-maximal effect. The method in brief:
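USP1/UAF1 complex at 1 nM preincubated 15 min at room temperature with compound, then Ub-Rho substrate added at 150 nM final. Fluorescence (480/540 nm) read kinetically in 50 mM HEPES pH 7.8, 0.5 mM EDTA, 1 mM TCEP, 0.1 mg/ml BSA, 0.01% Tween-20.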

Test [16] is described as follows: qHTS for Inhibitors of ATXN expression: Validation of Cytotoxic Assay (AID 588349). Also: % is scaled to controls: 0 for no effect and ±100 for the full control effect. The method in brief:
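Cytotoxicity counter-screen: ATP-based luminescent viability (CellTiter Glo) after 72 hr exposure of HEK293 cells to a compound titration at 37 degrees C.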

Test [17] is described as follows: qHTS for Inhibitors of ATXN expression: Validation (AID 588378). Also: series mostly up to about 57 µM; % is scaled to controls: 0 for no effect and ±100 for the full control effect; nearly all actives have a fitted effect of over 75% in size. The method in brief: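 HEK293 cells carrying ATXN2-firefly luciferase reporter, treated with compound 24 h at 37 °C. Viability read first by CellTiter-Fluor (405/525 nm), then reporter expression by Bright-Glo luminescence; controls were a known ATXN2 expression inhibitor and a luciferase inhibitor.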

Test [18] can be described thus: Validation screen for small molecules that induce genotoxicity in human embryonic kidney (HEK293T) cells expressing luciferase-tagged ELG1 (AID 493106). Also: 0% is about no effect. The gist of the method: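 ELG1-luciferase reporter readout (ONE-Glo, 30 min, room temperature) after 16 hr compound treatment at 37 °C of HEK293T cells at 2,000 per well. Rising luminescence flags genotoxic stress.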

Inconclusive results are not listed. Activity calls are given as the source filed them. Unless noted, calls follow the shape of the dose curve; as a rule, active = well fitted curve in the direction sought with a large enough effect; inconclusive = small, poorly fitted or top-dose-only effect, or another doubt; inactive = no such curve, though single readings can be large; an effect the other way counts as inactive or inconclusive.

Phosphoglycerate kinase, glycosomal (Trypanosoma brucei brucei), sequence (P07378 whole entry, looked up): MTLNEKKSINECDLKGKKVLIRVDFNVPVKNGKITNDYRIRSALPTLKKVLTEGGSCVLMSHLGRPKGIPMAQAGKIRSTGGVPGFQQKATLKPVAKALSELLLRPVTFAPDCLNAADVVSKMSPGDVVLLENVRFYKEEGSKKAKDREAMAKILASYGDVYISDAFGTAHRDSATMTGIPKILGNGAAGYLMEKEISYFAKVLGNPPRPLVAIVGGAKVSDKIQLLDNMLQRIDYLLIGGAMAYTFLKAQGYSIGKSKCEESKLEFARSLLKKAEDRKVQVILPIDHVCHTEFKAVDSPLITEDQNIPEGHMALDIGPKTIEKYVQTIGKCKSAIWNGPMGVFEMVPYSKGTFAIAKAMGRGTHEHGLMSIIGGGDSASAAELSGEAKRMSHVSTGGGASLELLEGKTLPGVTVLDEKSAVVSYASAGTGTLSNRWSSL
Transient receptor potential cation channel subfamily V member 1 (Homo sapiens), sequence (Q8NER1 whole entry, looked up): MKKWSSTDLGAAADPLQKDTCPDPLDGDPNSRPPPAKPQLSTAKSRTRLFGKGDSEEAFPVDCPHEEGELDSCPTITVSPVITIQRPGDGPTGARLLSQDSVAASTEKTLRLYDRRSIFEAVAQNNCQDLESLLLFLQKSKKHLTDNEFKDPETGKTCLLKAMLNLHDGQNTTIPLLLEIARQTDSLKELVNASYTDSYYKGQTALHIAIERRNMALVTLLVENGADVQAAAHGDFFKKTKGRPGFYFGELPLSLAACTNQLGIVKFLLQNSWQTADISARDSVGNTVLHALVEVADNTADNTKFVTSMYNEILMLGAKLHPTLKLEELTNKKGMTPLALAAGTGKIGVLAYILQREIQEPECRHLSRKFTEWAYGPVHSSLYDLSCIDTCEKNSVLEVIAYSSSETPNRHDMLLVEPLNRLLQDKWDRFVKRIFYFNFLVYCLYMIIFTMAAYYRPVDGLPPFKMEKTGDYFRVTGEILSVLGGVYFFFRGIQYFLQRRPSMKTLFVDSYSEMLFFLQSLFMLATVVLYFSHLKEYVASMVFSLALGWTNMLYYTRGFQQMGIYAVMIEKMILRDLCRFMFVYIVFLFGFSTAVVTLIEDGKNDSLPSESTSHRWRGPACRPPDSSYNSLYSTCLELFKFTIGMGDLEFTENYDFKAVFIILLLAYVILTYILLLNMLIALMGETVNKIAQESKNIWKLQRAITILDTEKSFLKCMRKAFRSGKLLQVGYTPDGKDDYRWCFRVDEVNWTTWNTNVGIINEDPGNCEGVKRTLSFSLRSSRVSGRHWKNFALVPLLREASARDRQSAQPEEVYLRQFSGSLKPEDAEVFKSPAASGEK
Galactokinase (Homo sapiens), sequence (P51570 whole entry, looked up): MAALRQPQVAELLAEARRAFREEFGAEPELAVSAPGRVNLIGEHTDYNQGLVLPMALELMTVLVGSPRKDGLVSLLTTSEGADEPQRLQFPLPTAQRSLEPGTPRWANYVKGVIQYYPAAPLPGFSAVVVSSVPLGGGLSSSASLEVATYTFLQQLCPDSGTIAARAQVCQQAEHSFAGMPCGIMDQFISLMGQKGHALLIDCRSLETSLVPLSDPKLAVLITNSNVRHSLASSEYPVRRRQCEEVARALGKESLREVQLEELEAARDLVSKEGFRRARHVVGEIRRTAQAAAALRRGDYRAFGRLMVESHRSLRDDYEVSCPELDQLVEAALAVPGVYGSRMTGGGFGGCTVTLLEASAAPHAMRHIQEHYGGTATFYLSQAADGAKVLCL
Ubiquitin carboxyl-terminal hydrolase 1 (Homo sapiens), sequence (O94782 whole entry, looked up): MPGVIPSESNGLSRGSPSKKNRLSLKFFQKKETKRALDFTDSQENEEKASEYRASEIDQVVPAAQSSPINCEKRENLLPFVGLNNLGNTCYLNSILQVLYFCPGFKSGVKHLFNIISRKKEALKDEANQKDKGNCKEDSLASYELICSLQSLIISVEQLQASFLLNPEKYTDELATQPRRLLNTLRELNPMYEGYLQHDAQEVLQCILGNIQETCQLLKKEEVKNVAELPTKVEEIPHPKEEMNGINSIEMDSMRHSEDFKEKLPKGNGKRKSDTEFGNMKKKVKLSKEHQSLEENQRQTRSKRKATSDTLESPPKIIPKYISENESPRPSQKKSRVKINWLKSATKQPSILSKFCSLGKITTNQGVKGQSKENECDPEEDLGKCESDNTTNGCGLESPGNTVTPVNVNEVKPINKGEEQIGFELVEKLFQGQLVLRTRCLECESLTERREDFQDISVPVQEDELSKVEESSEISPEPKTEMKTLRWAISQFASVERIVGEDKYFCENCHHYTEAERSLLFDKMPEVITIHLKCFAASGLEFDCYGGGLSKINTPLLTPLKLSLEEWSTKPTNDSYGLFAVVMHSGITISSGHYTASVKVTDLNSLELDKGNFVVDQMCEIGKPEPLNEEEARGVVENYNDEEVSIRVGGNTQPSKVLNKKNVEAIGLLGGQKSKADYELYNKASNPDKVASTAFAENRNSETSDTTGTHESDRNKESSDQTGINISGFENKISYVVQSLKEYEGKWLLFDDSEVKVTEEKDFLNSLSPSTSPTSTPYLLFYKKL
Thyrotropin-releasing hormone receptor (Homo sapiens), sequence (P34981 whole entry, looked up): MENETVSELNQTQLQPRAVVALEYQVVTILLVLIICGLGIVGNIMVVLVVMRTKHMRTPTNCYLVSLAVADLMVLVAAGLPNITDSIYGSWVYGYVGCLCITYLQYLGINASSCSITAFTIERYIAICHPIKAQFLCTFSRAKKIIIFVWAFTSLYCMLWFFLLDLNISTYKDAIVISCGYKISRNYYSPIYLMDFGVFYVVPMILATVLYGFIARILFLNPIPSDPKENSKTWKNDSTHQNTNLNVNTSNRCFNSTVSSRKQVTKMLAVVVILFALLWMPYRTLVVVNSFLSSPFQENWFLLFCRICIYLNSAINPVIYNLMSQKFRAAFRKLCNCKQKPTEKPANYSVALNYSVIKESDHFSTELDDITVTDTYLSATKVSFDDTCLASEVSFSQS
D(1A) dopamine receptor (Homo sapiens), sequence (P21728 whole entry, looked up): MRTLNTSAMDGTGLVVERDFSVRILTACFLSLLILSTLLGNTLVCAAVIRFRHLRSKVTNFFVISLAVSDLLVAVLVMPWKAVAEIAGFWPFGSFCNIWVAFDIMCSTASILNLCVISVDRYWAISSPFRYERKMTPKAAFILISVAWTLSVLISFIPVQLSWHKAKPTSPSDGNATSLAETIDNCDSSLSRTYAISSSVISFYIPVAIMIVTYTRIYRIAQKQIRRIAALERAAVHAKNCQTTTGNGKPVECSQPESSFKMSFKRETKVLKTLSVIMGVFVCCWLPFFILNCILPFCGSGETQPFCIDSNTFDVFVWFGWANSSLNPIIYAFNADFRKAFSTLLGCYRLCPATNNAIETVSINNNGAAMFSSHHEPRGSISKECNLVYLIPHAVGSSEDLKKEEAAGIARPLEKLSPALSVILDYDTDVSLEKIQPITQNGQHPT
Thyrotropin receptor (Homo sapiens), sequence (P16473 whole entry, looked up): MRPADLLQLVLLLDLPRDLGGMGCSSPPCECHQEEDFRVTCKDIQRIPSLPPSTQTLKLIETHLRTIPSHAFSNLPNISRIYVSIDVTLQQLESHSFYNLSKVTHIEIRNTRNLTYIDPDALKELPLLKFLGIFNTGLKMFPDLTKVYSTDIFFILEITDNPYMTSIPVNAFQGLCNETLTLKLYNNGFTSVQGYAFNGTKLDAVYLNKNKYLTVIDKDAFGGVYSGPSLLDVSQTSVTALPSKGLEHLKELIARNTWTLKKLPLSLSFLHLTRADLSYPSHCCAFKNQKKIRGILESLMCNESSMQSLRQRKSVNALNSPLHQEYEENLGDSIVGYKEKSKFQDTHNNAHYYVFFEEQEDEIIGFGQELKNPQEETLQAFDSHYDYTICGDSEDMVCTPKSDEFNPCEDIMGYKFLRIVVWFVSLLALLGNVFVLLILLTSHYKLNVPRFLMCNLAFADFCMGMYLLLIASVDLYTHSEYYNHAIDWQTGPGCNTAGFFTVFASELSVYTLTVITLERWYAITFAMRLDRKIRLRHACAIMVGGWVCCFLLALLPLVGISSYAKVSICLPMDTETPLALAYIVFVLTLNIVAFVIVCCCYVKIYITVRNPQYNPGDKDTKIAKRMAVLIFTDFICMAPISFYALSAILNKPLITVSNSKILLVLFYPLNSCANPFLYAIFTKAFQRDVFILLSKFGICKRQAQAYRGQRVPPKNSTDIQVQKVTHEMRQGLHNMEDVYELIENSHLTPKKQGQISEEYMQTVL
phosphoglycerate mutase (Leishmania major), sequence (Q4Q090 1-553): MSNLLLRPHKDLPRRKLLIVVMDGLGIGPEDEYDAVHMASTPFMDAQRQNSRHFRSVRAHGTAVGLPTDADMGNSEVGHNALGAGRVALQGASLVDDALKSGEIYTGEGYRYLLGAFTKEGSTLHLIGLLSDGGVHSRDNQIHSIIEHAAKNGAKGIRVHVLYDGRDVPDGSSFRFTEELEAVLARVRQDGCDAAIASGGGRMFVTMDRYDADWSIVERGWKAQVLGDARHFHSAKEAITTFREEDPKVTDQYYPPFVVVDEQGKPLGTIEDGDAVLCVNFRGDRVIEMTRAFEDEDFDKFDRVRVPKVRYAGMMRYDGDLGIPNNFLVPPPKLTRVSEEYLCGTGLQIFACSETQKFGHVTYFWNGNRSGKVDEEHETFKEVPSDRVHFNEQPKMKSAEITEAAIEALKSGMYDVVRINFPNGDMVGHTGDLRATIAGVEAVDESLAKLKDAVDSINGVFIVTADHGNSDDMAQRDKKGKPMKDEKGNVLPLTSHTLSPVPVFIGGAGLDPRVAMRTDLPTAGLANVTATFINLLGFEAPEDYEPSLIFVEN
Peptidyl-prolyl cis-trans isomerase NIMA-interacting 1 (Homo sapiens), sequence (Q13526 whole entry, looked up): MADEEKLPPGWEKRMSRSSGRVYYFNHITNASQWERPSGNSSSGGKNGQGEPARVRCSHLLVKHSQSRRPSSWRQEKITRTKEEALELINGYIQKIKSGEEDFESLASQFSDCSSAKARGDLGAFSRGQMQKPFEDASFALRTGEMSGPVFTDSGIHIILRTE

With `O=C1OC(=O)C2C3CCC(O3)C12` (stereo not given), the outcome in test [1], in test [2] and in [9] was inactive. Further, the Potency entry in test [3], in test [4], in test [5], in test [6], in test [8] and in test [10] was “inactive” in each case. Moreover, the Potency result in test [11], in [12], in [13], in test [14], in test [15] and in test [16] was “inactive” throughout. Also, the Potency entry in test [17] is “inactive”. In addition, the activation in test [7] was 0.938% (inactive). Also, in test [8], the viability change is -3.78%.
With `CC(=O)/C(C)=N/O`, the result in test [1], in [2] and in test [9] was inactive. Also, the Potency entry in test [3], in test [4], in [5], in test [18], in test [8] and in test [10] was “inactive” throughout. Besides, the Potency result in [11], in test [13], in test [14], in test [15] and in [16] was “inactive” in each case. For the same molecule, in test [7], the activation was 0.0625% (inactive). Besides, in test [8], the viability change came out at 20.6%.
`OCC1NCC(O)C(O)C1O` (stereo not given): the result in test [1], in test [2] and in test [9] was inactive. Also, the Potency result in test [3], in test [4], in [5], in [18], in test [8] and in test [10] was “inactive” each time. Moreover, the Potency entry in [11], in [12], in test [13], in test [14], in [15] and in test [16] was “inactive” in each case. Besides, in [17], the Potency result is “inactive”. The viability change in [8] was -2.29%.
For the molecule `O=C(O)C1CCNCC1`, the result in test [1], in [2] and in test [9] was inactive. Also, the Potency result in [3], in test [4], in test [5], in [18], in test [10] and in test [11] was “inactive” each time. Further, the Potency entry in [12], in test [13], in test [14] and in test [15] was “inactive” throughout. Besides, the activation in test [7] is -0.188% (inactive).
As for `CCCCCCCCCCCCCCSCC(=O)O`, the outcome in test [1], in test [2] and in test [9] was inactive. Further, the Potency entry in test [3], in test [4], in test [5], in [18], in [8] and in test [10] was “inactive” each time. The Potency entry in test [11], in [13], in test [14] and in test [17] was “inactive” each time. Further, in [8], the viability change was 0.626%. In addition, the Potency was 23.9 µM (active) in [12] and 25.1 µM (active) in test [15].
With `N=C(N)SCCc1cnc[nH]1`, the outcome in test [1], in [2] and in test [9] was inactive. Also, the Potency entry in test [3], in [4], in [5], in test [18], in [8] and in test [10] was “inactive” in each case. Moreover, the Potency result in [11], in [12], in test [13], in test [14], in test [15] and in test [16] was “inactive” in each case. Further, the Potency result in test [17] is “inactive”. In [8], the viability change was -8.6%.
For the molecule `COc1cc([C@@H]2c3cc4c(cc3[C@H](O)C3COC(=O)[C@@H]32)OCO4)cc(OC)c1OC` (stereo not given in full), the result in test [1], in [2] and in test [9] was inactive. The Potency entry in test [3], in test [4], in [5], in [6], in test [10] and in test [12] was “inactive” throughout. Moreover, the Potency result in test [13], in [14] and in test [17] was “inactive” each time.

The record behind these values is PubChem BioAssay (NCATS).
